In all, about 400,000 compounds went through this assay and about 13,000 (3.2%) were called active. Not shown: some 18% with an inconclusive outcome. The sample holds actives, similar compounds and a random draw of the others, so the mix is not that of the screen. The call rests on the fitted dose curve; in most records, active means well fitted cell-killing curve with a large enough effect; inconclusive means small, poorly fitted or top-dose-only effect, or effect the other way; inactive means flat fitted curve, though single readings scatter.
Test: qHTS assay for MDR1-selective chemotherapeutics: Primary screen using the drug-selected MDR subline cells KB-V1; further: nearly all actives have a fitted effect of over 60% in size
Details: KB-V1 MDR cells viability, CellTiter-Glo, 72 h; series mostly up to 46.1 µM; activity change, negative = cytotoxicity: at the top concentration
Summary of the method: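 KB-V1 MDR subline cells in DMEM (phenol-red free, 10% FBS) exposed to compounds in qHTS concentration series for 72 h at 37 degrees C. Viability read by CellTiter-Glo luminescence; concentration-effect curves fitted after normalization and correction.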
On the % scale 0 is the no-effect control and ±100 the full control effect; potency means the concentration at half of the fitted maximal effect.

| SMILES | activity change, negative = cytotoxicity | Potency |
| --- | --- | --- |
| O=C(CSc1nnc(-c2ccco2)n1-c1ccccc1)NCCc1ccccc1 | -20.9% (inactive) |  |
| COc1ccc(C(=O)NC(=S)NNC(=O)CCc2ccccc2)cc1 |  | 6.51 µM (active) |
| Cc1ccc(S(=O)(=O)N(C)C)cc1NC(=O)COC(=O)/C=C/c1cccs1 | 14.3% (inactive) |  |
| COc1ccc(C/C(C)=N/NC(=O)c2cc(C)oc2C)cc1 | -7.09% (inactive) |  |
| O=C(NCC1CCCO1)c1ccc2ccccc2n1 (centres undefined) | 20.7% (inactive) |  |
| O=C(CSc1nccn1Cc1ccc(Cl)cc1)NCc1ccccc1 | -3.81% (inactive) |  |
| Cc1ccn2c(-c3csc(Nc4ccc(C(=O)O)cc4)n3)c(C)nc2c1 | -1.24% (inactive) |  |
| CCOC1=C2[C@H]([C@H]3C(=O)N(c4ccccc4)C(=O)[C@H]3C1)[C@@H](c1ccccc1)N(S(=O)(=O)c1ccc(C)cc1)[C@H]2c1ccccc1 | 9.91% (inactive) |  |
| CCCNC(=O)c1cc(C2CCCN(C(=O)c3ccc4c(c3)CCO4)C2)on1 (centres undefined) | 2.38% (inactive) |  |
| Cc1nn(CC(=O)NCCc2ccccc2)c(=O)c2c1sc1ccccc12 | -11.2% (inactive) |  |
| CCN(CC)c1ccc(NC(=O)c2ccc(Cl)nc2)cc1 |  | 4.61 µM (active) |
| CC(C)C[C@H]1CN([C@@H](Cc2ccccc2)CN2CCC[C@@H]2CN2C(=O)C(=O)NC[C@@H]2Cc2ccc(O)cc2)C(=O)C(=O)N1CCc1ccccc1 | 13.8% (inactive) |  |
| CC(=NCc1ccco1)C1=C(O)c2ccccc2C1=O | -27.6% (inactive) |  |
| CCCCCCCCN1C(=O)[C@H](CC(=O)NCC23CC4CC(CC(C4)C2)C3)C[C@@]2(C(=O)OC)CCCCC=C12 | -1.91% (inactive) |  |
| C[C@@H]1CN([C@@H](C)CO)C(=O)CCCn2cc(nn2)CO[C@H]1CN(C)S(=O)(=O)c1ccc(-n2cccn2)cc1 | 9.14% (inactive) |  |
| Cc1ccc(S(=O)(=O)N(CCc2ccccc2)c2ccc3c(c2)C2CC3CCN2C(=O)OCc2ccccc2)cc1 (centres undefined) | -9.87% (inactive) |  |
| OC(c1ccc(F)cc1)c1ncc(-c2cccc(C(F)(F)F)c2)[nH]1 (centres undefined) | 6.78% (inactive) |  |
| O=c1oc2ccccc2cc1-c1cn(-c2ccccc2)c(=S)[nH]1 |  | 5.8 µM (active) |
| COc1ccc(NC(=O)c2ccco2)cc1NC(=O)COc1ccc(C)c(C)c1 | -4.24% (inactive) |  |
| c1ccc(Cn2nnc3c(NCC4CC4)ncnc32)cc1 | -7.11% (inactive) |  |
| Cc1cccc(Cn2c(CN3CCC(C(=O)NCc4ccccc4Cl)CC3)cc3ccccc32)c1 | 4.63% (inactive) |  |
| COc1ccc(N2C(=O)CS(=O)(=O)C23C(=O)N(Cc2ccc(C)cc2)c2ccccc23)cc1Cl (centres undefined) | 3.01% (inactive) |  |
| O=[N+]([O-])c1ccc2[nH]c3c(c2c1)CCCC3O (centres undefined) |  | 20.6 µM (active) |
| Cc1cc(C)cc(NC(=O)Cn2nc(N3CCN(c4ccccc4)CC3)ccc2=O)c1 | 0% (inactive) |  |
| CN1CCN(C(CNC(=O)c2ccccc2F)c2ccc3c(c2)OCO3)CC1 (centres undefined) | -3.27% (inactive) |  |
| CCN(CC)S(=O)(=O)c1cc(C(=O)Nc2ccccn2)ccc1C |  | 23.1 µM (active) |

| SMILES | activity change, negative = cytotoxicity | Potency |
| --- | --- | --- |
| CCNC(=O)C1CCCN(C(=O)c2cc(F)ccc2C)CC1 (centres undefined) | -22.9% (inactive) |  |
| CCOC(=O)c1cccc(NC(=O)CCc2c(C)nc3ncnn3c2C)c1 | -2.85% (inactive) |  |
| O=C(Nc1ccc(Cl)cc1)c1csc([C@@H]2O[C@H](CO)[C@H](O)[C@H](O)[C@H]2O)n1 | 1.61% (inactive) |  |
| Cc1ccccc1OS(=O)(=O)c1cccc([N+](=O)[O-])c1 | -5.34% (inactive) |  |
| Cc1cccc(N2CCN(c3ccc(C(=O)O)cc3NC(=O)c3ccccc3F)CC2C)c1 (centres undefined) | 7.99% (inactive) |  |
| CCOc1ccc(CCN2C(=S)N([C@@H](CC(C)C)CN3CCC[C@@H]3CN3C(=S)NC[C@@H]3Cc3ccc(O)cc3)C[C@@H]2Cc2ccc(O)cc2)cc1 | -23.8% (inactive) |  |
| Cc1cccc(-n2c(SCC(N)=O)nc3c(oc4ccccc43)c2=O)c1 | -18.9% (inactive) |  |
| Cc1ccc(F)cc1NC(=O)N1CCCN(c2ccc(C(F)(F)F)cn2)CC1 |  | 20.6 µM (active) |
| CNc1cc(-c2c(OC)cccc2OC)ncn1 | 4.08% (inactive) |  |
| O=CNc1cc(-c2ccc(C(=O)N3CCOCC3)cc2)cn2c(-c3ccc(F)cc3)cnc12 | -18% (inactive) |  |
| CCOC(=O)N1CCN(C(=O)c2ccc3c(c2)N(Cc2ccc(C)cc2)CCS3)CC1 |  | 3.26 µM (active) |
| CC(=O)c1ccc(NC(=O)c2cc(-c3cccs3)on2)cc1 | -21.1% (inactive) |  |
| CC1(C(=O)NS(=O)(=O)c2ccccc2)CCN1C(=O)C1CCCCC1 (centres undefined) | 3.98% (inactive) |  |
| CCN1CCN(C(=O)c2ccc(CN(c3ccc(C)c(C)c3)S(C)(=O)=O)cc2)CC1 | -5.68% (inactive) |  |
| CN(c1cccc(NC(=O)Nc2ccc(Cl)cc2)c1)S(C)(=O)=O | -4.54% (inactive) |  |
| Cc1cccc(C(=O)OCC(=O)Nc2sc3c(c2C#N)CCC3)c1 | -0.263% (inactive) |  |
| O=C(CSc1ccc(-c2ccco2)nn1)Nc1cccc(F)c1 |  | 10.3 µM (active) |
| CCCCc1ccc(S(=O)(=O)NC(=O)C2(C)CCN2C(=O)c2ccccc2)cc1 (centres undefined) | -1.95% (inactive) |  |
| N#Cc1ccc(OCC(=O)Nc2nc(-c3ccccn3)cs2)cc1 | -0.182% (inactive) |  |
| Oc1c(CN2CCN(c3ccc(F)cc3)CC2)cc(Cl)c2cccnc12 |  | 5.17 µM (active) |
| COc1ccccc1CNC(=O)NCc1noc2ccc(C)cc12 | 0% (inactive) |  |
| COC(=O)c1cc(NC(=O)CCS(=O)(=O)c2cc(Br)cc3c2N(C(=O)C2CC2)CC3)cc(C(=O)OC)c1 | 7.94% (inactive) |  |
| CC(C)NC(=O)C1(C)CCCCN1Cc1cccc(C(F)(F)F)c1 (centres undefined) | -13.8% (inactive) |  |
| COc1cc(OC)c(/C=N/NC(=O)c2ccc([N+](=O)[O-])cc2)cc1Br | 8.39% (inactive) |  |
| Cc1ccc(CC2CC(=O)N(c3nc(C)cc(C)n3)C2=O)cc1 (centres undefined) | -11.3% (inactive) |  |
| O=C(Nc1ncccc1O)c1ccc(C(=O)c2ccccc2)cc1 |  | 23.1 µM (active) |

| SMILES | activity change, negative = cytotoxicity | Potency |
| --- | --- | --- |
| COc1ccc(-c2cc(NC(C)=O)c3ncc(-c4cc(OC)c(OC)c(OC)c4)n3c2)cn1 |  | 13 µM (active) |
| CCN1CCN(c2ccc(/C=C/c3ccnc4ccccc34)cc2)CC1 | 0% (inactive) |  |
| COc1ccc(CCNc2nc(-c3ccc(F)cc3)cc(C(F)(F)F)n2)cc1OC | 0% (inactive) |  |
| COC(=O)c1scc(-c2ccc(C)cc2)c1S(=O)(=O)Nc1cc(Cl)c(OC)cc1OC | -3.69% (inactive) |  |
| CCNS(=O)(=O)c1ccc(CCC(=O)N2CCN(c3cc(Cl)ccc3C)CC2)cc1 |  | 14.6 µM (active) |
| CC1=C(C(=O)N(C)C)CC(CC(=O)NCCc2ccccn2)C(=O)N1CCC1=CCCCC1 (centres undefined) | -2.02% (inactive) |  |
| CC(=O)C[C@@H]1OC[C@H](CO)N1S(=O)(=O)c1ccc(C)cc1 | -0.307% (inactive) |  |
| CCCNC(=O)C1(C)CCN(Cc2ccc(Cl)c(Cl)c2)C1 (centres undefined) | 0% (inactive) |  |
| CC1(C(=O)NCc2ccccc2)CN(S(C)(=O)=O)CC(=O)N1CC(F)(F)F (centres undefined) | 5.12% (inactive) |  |
| O=C(NCCS(=O)(=O)N1CCN(c2ccccc2)CC1)c1cc(=O)c2ccccc2o1 | -16.5% (inactive) |  |
| CCOC(=O)C1CCCN(C(=O)c2ccc(N(C)C)cc2)CC1 (centres undefined) | -1.52% (inactive) |  |
| COc1ccc(CNC(=O)c2cc3c(-c4ccccc4F)nn(C)c3s2)c(OC)c1 | -2.11% (inactive) |  |
| CC(C)CCNC(=O)c1[nH]c(C(F)(F)F)nc1-c1ccccc1 | -16.3% (inactive) |  |
| CCN(CC(=O)Nc1ccc(OC)cc1)C(=O)c1ccc(Cl)c(S(=O)(=O)N2CCCC2)c1 | 18.1% (inactive) |  |
| Cc1cc(C)cc(NS(=O)(=O)c2ccc3[nH]cc(C(=O)N4CCCCC4)c(=O)c3c2)c1 | 6.52% (inactive) |  |
| O=C(C[C@H]1CC[C@H]2[C@@H](COC[C@H](O)CN2C(=O)c2ccccn2)O1)N1CCN(c2ccccc2)CC1 | -1.19% (inactive) |  |
| O=C(COC(=O)c1ccccc1Br)Nc1nnc(-c2ccccc2)o1 | -26.5% (inactive) |  |
| C=Cc1ccc(Cn2c(C(=O)O)c(CNC3CCCC3)c3ccc(C)cc32)cc1 | 0% (inactive) |  |
| COc1ccccc1N(CC(=O)Nc1ccccc1C(=O)N1CCCC1)S(C)(=O)=O | -2.86% (inactive) |  |
| CCc1ccc(NC(=O)CSc2nc3ccccc3c(=O)n2CCN2CCOCC2)cc1 |  | 8.2 µM (active) |
| O=C(O)C1=C/C(=C/C=[N+]2c3cc(O)c(O[C@H]4OC(CO)[C@@H](O)[C@@H](O)[C@@H]4O)cc3C[C@@H]2C(=O)[O-])C[C@H](C(=O)O)N1 (some centres undefined) | 17% (inactive) |  |
| CC(Oc1ccc2ccccc2c1)C(=O)NNC(=S)NC(=O)c1ccco1 (centres undefined) |  | 3.66 µM (active) |
| COc1ccc2nc(-c3ccccn3)ccc2c1 |  | inactive |
| COC(=O)c1ccc(CN2C(=O)C(Cc3ccccc3)ON=C2c2ncccc2C)o1 (centres undefined) | -9.92% (inactive) |  |
| CCOc1ccc(NC(=O)C2CCCN(C(=O)Nc3ccccc3)C2)cc1 (centres undefined) |  | 14.6 µM (active) |
| CCc1ccc2ncc(C(=O)c3ccccc3)c(N3CCOCC3)c2c1 | -2.87% (inactive) |  |

| SMILES | activity change, negative = cytotoxicity | Potency |
| --- | --- | --- |
| Clc1ccc(-c2cccc3nccn23)cc1 | -9.65% (inactive) |  |
| CCOC(=O)c1c(C)[nH]c(C)c1S(=O)(=O)N1CCC(C(=O)Nc2ccc(C)c(Cl)c2)CC1 | 0% (inactive) |  |
| O=C(CSc1nc2ccccc2c(=O)n1-c1ccc(F)cc1)NC1CC1 | -24.6% (inactive) |  |
| COc1ccc(CN2C(=O)C(CC(=O)NC3CCCCC3)CC(C(=O)N3CCOCC3)=C2C)cc1 (centres undefined) | -2.91% (inactive) |  |
| COc1ccccc1N1CC(O)=C(c2nc3ccccc3s2)C1=N |  | 10.3 µM (active) |
| Cc1ccc(C)c(N2CCN(C(=O)C3CCC(CNS(=O)(=O)c4cccs4)CC3)CC2)c1 (centres undefined) | -23.1% (inactive) |  |
| Fc1ccc2[nH]c3c(N4CCN(Cc5ccc6c(c5)OCO6)CC4)ncnc3c2c1 |  | 9.2 µM (active) |
| CCOC(=O)C1CCN(Cc2nnc(-c3cccc(Br)c3)o2)CC1 | -8.01% (inactive) |  |
| C=CCSc1nc(Cc2ccc(Cl)cc2)nc2ccccc12 |  | 16.4 µM (active) |
| CCOC(=O)c1cnc(SCC(=O)NCc2ccco2)nc1N | -0.0889% (inactive) |  |
| O=C(Nc1cccn(Cc2c(Cl)cccc2Cl)c1=O)c1ccc(Cl)cc1 |  | 3.66 µM (active) |
| CCCCNC(=O)OC1CC2CC1[C@H]1CCCCN1C2=O (some centres undefined) | -12.4% (inactive) |  |
| CCc1nc2c(OCC(N)=O)cccn2c1N(C)C(=O)c1ccc(OC)cc1 | 0% (inactive) |  |
| CCCS(=O)(=O)NC(=O)C1(C)CCCN(C(=O)c2ccnc(Cl)c2)C1 (centres undefined) | 1.85% (inactive) |  |
| CCCCC(CCCC)c1ccc(C=Nc2ccc(/C=C/c3ccnc4ccccc34)cc2)cc1 | 0% (inactive) |  |
| O=C(Nc1nc(-c2ccc3c(c2)OCO3)cs1)c1ccncc1 |  | 2.59 µM (active) |
| CCc1ccc(N(CC(=O)Nc2sc3c(c2C(=O)OC)CCCC3)S(C)(=O)=O)cc1 |  | 9.2 µM (active) |
| COCCCNc1ccn2nc(-c3ccc(CC(C)C)cc3)cc2n1 | -15% (inactive) |  |
| COc1ccc([C@H]2N[C@]3(CCCN(Cc4ccco4)C3=O)[C@H]3C(=O)N(C)C(=O)[C@@H]23)cc1 | 0% (inactive) |  |
| Cn1nnnc1SCC(=O)Nc1cccc(S(=O)(=O)N2CCCCC2)c1 |  | 20.6 µM (active) |
| COCCCNC(NC(=O)c1ccc(OC)cc1)C(Cl)(Cl)Cl (centres undefined) | -0.612% (inactive) |  |
| Nc1cc(C(=O)N2CCN(c3ccccc3Cl)CC2)ccc1N1CC2CC(C1)c1cccc(=O)n1C2 (centres undefined) | -1.97% (inactive) |  |
| COc1ccc(C)cc1N(CC(=O)N1CCC(C)CC1)S(=O)(=O)c1ccc(C)cc1 | -20% (inactive) |  |
| O=C(NCc1ccccc1)C1CCCN(S(=O)(=O)c2cccs2)C1 (centres undefined) | -11.5% (inactive) |  |
| COc1ccccc1Cc1c(-c2ccc(Cl)cc2)nc2c3ccccc3ccn12 | -28% (inactive) |  |
| CCOc1ccc(Nc2nc3c(S(=O)(=O)c4cccc(Cl)c4)nnn3c3ccsc23)cc1 | 1.29% (inactive) |  |

— PubChem BioAssay AID1347076 (National Center for Advancing Translational Sciences (NCATS), 2019)
